Laboratory results taken from the supplement of paper PMC9694430.

How the values were obtained:
Assay in all cases: thermal shift delta Tm vs DMSO control; higher = stronger stabilization (binding)
Details in all cases: 12.5 µM; protein concentration 2 µM
[1] = tested on: LOC_OS01G01410-cb001
Method in brief: (§1)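 Thermal shift values come from differential scanning fluorimetry on purified rice kinase domains made in E. coli, with melting temperatures obtained from Boltzmann fits. Samples of 19.5 μl held 2 μM kinase, 100 mM potassium phosphate pH 7.5, 150 mM NaCl, 10% glycerol, 5 × SYPRO Orange and compound in DMSO, and were heated from 25°C to 95°C at 0.05°C/s. Each shift is a triplicate mean relative to the DMSO-only protein sample.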

[2] = tested on: LOC_OS01G02750-cb003
Method in brief: as §1

[3] = tested on: LOC_OS01G10900-cb004
Method in brief: as §1

[4] = tested on: LOC_OS01G13800-cb001
Method in brief: as §1

[5] = tested on: LOC_OS01G14860-cb001
Method in brief: as §1

[6] = tested on: LOC_OS01G21960-cb002
Method in brief: as §1

[7] = tested on: LOC_OS01G39600-cb002
Method in brief: as §1

[8] = tested on: LOC_OS01G48390-cb002
Method in brief: as §1

[9] = tested on: LOC_OS01G51400-cb002
Method in brief: as §1

[10] = tested on: T1, LOC_OS01G52050-cb004
T1 sequence (whole entry): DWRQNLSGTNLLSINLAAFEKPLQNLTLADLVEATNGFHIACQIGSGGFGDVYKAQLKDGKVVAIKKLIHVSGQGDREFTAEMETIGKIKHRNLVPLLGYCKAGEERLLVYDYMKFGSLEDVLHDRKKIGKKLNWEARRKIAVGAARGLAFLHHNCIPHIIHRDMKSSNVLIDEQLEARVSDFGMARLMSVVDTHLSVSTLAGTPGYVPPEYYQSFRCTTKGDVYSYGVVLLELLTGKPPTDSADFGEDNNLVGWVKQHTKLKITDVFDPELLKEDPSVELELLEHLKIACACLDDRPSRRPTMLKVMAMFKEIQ
Method in brief: as §1

[11] = tested on: LOC_OS01G57100-cb003
Method in brief: as §1

[12] = tested on: LOC_OS01G60330-cb001
Method in brief: as §1

[13] = tested on: LOC_OS01G60700-cb002
Method in brief: as §1

[14] = tested on: LOC_OS01G63280-cb003
Method in brief: as §1

[15] = tested on: LOC_OS01G67340-cb003
Method in brief: as §1

[16] = tested on: LOC_OS01G70970-cb002
Method in brief: as §1

[17] = tested on: LOC_OS02G07810-cb001
Method in brief: as §1

[18] = tested on: LOC_OS02G08530-cb003
Method in brief: as §1

[19] = tested on: LOC_OS02G14120-cb001
Method in brief: as §1

[20] = tested on: LOC_OS02G17970-cb001
Method in brief: as §1
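Further: purified Escherichia coli-expressed rice kinase domain construct.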

SMILES	thermal shift delta Tm [1]	thermal shift delta Tm [2]	thermal shift delta Tm [3]	thermal shift delta Tm [4]	thermal shift delta Tm [5]	thermal shift delta Tm [6]	thermal shift delta Tm [7]	thermal shift delta Tm [8]	thermal shift delta Tm [9]	thermal shift delta Tm [10]	thermal shift delta Tm [11]	thermal shift delta Tm [12]	thermal shift delta Tm [13]	thermal shift delta Tm [14]	thermal shift delta Tm [15]	thermal shift delta Tm [16]	thermal shift delta Tm [17]	thermal shift delta Tm [18]	thermal shift delta Tm [19]	thermal shift delta Tm [20]
Cc1[nH]nc2ccc(-c3cncc(OC[C@@H](N)Cc4ccccc4)c3)cc12	0.54 °C	2.26 °C	0.37 °C	0.21 °C	4.96 °C	3.58 °C	-0.73 °C	1.02 °C	0.06 °C	2.3 °C	1.88 °C	0.68 °C	1.01 °C	0.26 °C	1.12 °C	0.36 °C	1.05 °C	2.68 °C	3.18 °C	0.41 °C
CO[C@H]1CC[C@H](N2C(=O)CNc3ncc(-c4ccc(C(C)(C)O)nc4)nc32)CC1	0.1 °C	-0.2 °C	-0.9 °C	0.15 °C	0.82 °C	1.01 °C	-1.7 °C	-0.27 °C	0.12 °C	-1.81 °C	-0.57 °C	0.72 °C	0.21 °C	-0.43 °C	0.09 °C	-0.05 °C	-0.1 °C	0.65 °C	-1.04 °C	-0.48 °C
CCCS(=O)(=O)Nc1ccc(F)c(C(=O)c2c[nH]c3ncc(-c4ccc(Cl)cc4)cc23)c1F [Vemurafenib (PLX4032, RG7204)]	3.81 °C	7.84 °C	6.74 °C	1.27 °C	4.3 °C	2.86 °C	11.7 °C	3.18 °C	1.03 °C	11.1 °C	3.36 °C	10.2 °C	0.62 °C	14.8 °C	3.46 °C	3.78 °C	2.03 °C	1.07 °C	4.6 °C	1.48 °C
COCCNCc1ccc(-c2cc3nccc(Oc4ccc(NC(=O)C5(C(=O)Nc6ccc(F)cc6)CC5)cc4F)c3s2)nc1 [Sitravatinib (MGCD516)]	4.2 °C	7.38 °C	4.89 °C	-0.17 °C	3.69 °C	0.72 °C	0.85 °C	6.78 °C	0.58 °C	4.17 °C	0.24 °C	1.12 °C	-0.27 °C	1.87 °C	7.72 °C	5.29 °C	0.47 °C	2.12 °C	7.48 °C	1.18 °C
Cc1ccc(-n2nc(C(C)(C)C)cc2NC(=O)Nc2ccc(OCCN3CCOCC3)c3ccccc23)cc1 [Doramapimod (BIRB 796)]	0.6 °C	0.28 °C	0.4 °C	0.47 °C	1.26 °C	0.35 °C	0.04 °C	0.73 °C	0.2 °C	1.1 °C	1.19 °C	1.27 °C	0.98 °C	1.11 °C	0.16 °C	0.56 °C	0.89 °C	0.89 °C	0.95 °C	0.9 °C
CN1CCN(c2cccc(Nc3nc4c(-c5ccc(S(C)(=O)=O)cc5)cccn4n3)c2)CC1	2.06 °C	0.63 °C	1.02 °C	-0.37 °C	0.51 °C	1.39 °C	2.12 °C	1.12 °C	0.39 °C	2.68 °C	0.76 °C	13.8 °C	0.45 °C	0.49 °C	1.35 °C	0.37 °C	0.59 °C	1.34 °C	6.3 °C	0.48 °C
CC[C@@H](N)CNc1ccnc(-c2cc(-c3cnn(C)c3)ccc2O)n1	0.15 °C	2.58 °C	0.85 °C	-0.28 °C	2.58 °C	2.15 °C	-0.05 °C	1.98 °C	0.28 °C	1.98 °C	0.71 °C	0.32 °C	-0.42 °C	0.05 °C	1.83 °C	0.65 °C	-0.8 °C	2.73 °C	4.11 °C	0.54 °C
CCn1nc(C2CCN(C(=O)CCO)CC2)nc1-c1cnc(N)c(-c2nnc(C(C)(C)C)o2)n1	0.39 °C	0.51 °C	0.81 °C	0.46 °C	2.91 °C	1.09 °C	2.31 °C	0.07 °C	-0.09 °C	1.14 °C	0.59 °C	0.91 °C	1.19 °C	1.82 °C	1.55 °C	1.96 °C	1.55 °C	2.73 °C	5.17 °C	1.34 °C
Cn1cc(-c2ccc3nnc(Sc4ccc5ncccc5c4)n3n2)cn1	0.49 °C	0.09 °C	3.13 °C	-0.11 °C	-0.13 °C	0.18 °C	0.17 °C	0.29 °C	0.08 °C	0.42 °C	0.37 °C	0.34 °C	1.28 °C	0.23 °C	0.43 °C	0.3 °C	0.16 °C	1.1 °C	1.81 °C	0.07 °C
C=CC(=O)Nc1ccc2ncnc(Nc3ccc(OCc4cccc(F)c4)c(Cl)c3)c2c1	4.44 °C	7.88 °C	3.29 °C	2.47 °C	2.59 °C	3.8 °C	3.44 °C	3.63 °C	0.29 °C	6.13 °C	5.43 °C	8.4 °C	1.59 °C	0 °C	4.19 °C	3.43 °C	2.95 °C	1.07 °C	2.45 °C	2.87 °C
CC(C)(O)CC(=O)NCCn1ccc2ncnc(Nc3ccc(Oc4cccc(C(F)(F)F)c4)c(Cl)c3)c21	1.78 °C	3.42 °C	1.92 °C	0.44 °C	1.32 °C	1.64 °C	3.99 °C	2.26 °C	1.72 °C	4.47 °C	2.91 °C	5.27 °C	0.11 °C	1.26 °C	1.33 °C	1.03 °C	1.53 °C	0.93 °C	1.51 °C	0.83 °C
CNC(=O)c1cc(Oc2ccc(NC(=O)Nc3cc(C(C)(C)C)nn3-c3ccc4ncccc4c3)c(F)c2)ccn1 [Rebastinib (DCC-2036)]	1.21 °C	0.84 °C	0.98 °C	0.38 °C	7.66 °C	1.31 °C	0.57 °C	1.3 °C	0.47 °C	1.95 °C	2.72 °C	1.36 °C	0.84 °C	11.5 °C	0.32 °C	3.62 °C	1.36 °C	2.28 °C	8.15 °C	1.32 °C
